# From the supplement of paper PMC8728848
# This excerpt belongs to a sample that is enriched for the strongest signals.
# B1: Gal 3 (Homo sapiens), P17931 (protein)
# chain: MADNFSLHDALSGSGNPNPQGWPGAWGNQPAGAGGYPGASYPGAYPGQAPPGAYPGQAPPGAYHGAPGAYPGAPAPGVYPGPPSGPGAYPSSGQPSAPGAYPATGPYGAPAGPLIVPYNLPLPGGVVPRMLITILGTVKPNANILDFQRGNDVAFHFNPRFNENNRRVIVCNTLLDNNWGREERQSVFPFESGKPFKIQVLVEPDHFKVAVNDAHLLQYNHRVKKLNEISKLGISGDIDLTSASYTMI
# How the values were obtained:
# Experiment in all cases: glycan array binding signal (z-score within array); higher = stronger binding
# Conditions in all cases: glycan notation: IUPAC condensed, linker removed; mutation: K176L
# [1] = target: Neu5Ac(a2-3)Gal(b1-3)GalNAc
# How it was run: (§1)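 Columns mapping to the same glycan were averaged after glycan names were converted to IUPAC-condensed notation. The data come from 3228 arrays in the Consortium for Functional Glycomics database, limited to those with an available protein sequence. Binding is reported as a within-array Z-score averaged across arrays of one protein sequence and across linkers.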
# [2] = target: Neu5Ac(a2-3)Gal(b1-3)GlcNAc(b1-3)Gal(b1-4)GlcNAc
# How it was run: as §1
# [3] = target: Neu5Ac(a2-6)Gal(b1-4)GlcNAc(b1-2)Man(a1-3)[Gal(b1-4)GlcNAc(b1-2)Man(a1-6)]Man(b1-4)GlcNAc(b1-4)GlcNAc
# How it was run: as §1
# [4] = target: Neu5Gc(a2-3)Gal(b1-3)[Fuc(a1-4)]GlcNAc
# How it was run: as §1
binder,measurement,setting,value
B1,glycan array binding signal (z-score),[1],-0.269
same,glycan array binding signal (z-score),[2],0.372
same,glycan array binding signal (z-score),[3],-0.267
same,glycan array binding signal (z-score),[4],-0.272
